E coli Lon inh: inhibitors of E. coli Lon protease, primary screen, biochemical, fluorescence polarization. P0A9M0. purified E. coli Lon protease. inhibition, % at 7.94 µM. actives 0.42% (n = 360,000). AID 602123, 2011; in the data active means inhibition above about 13%, passing the limit was not always enough;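 further: 0% = enzyme with probe and DMSO and 100% = no enzyme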
Bcl-xL primary: inhibitors of human Bcl-xL, primary screen, biochemical, fluorescence polarization, HTS. Bcl-2-like protein 1 (Homo sapiens), Q07817. GST-Bcl-xL / FITC-Bim BH3 peptide fluorescence polarization. inhibition, % at 10.9 µM. actives 0.7% (n = 320,000). AID 2129, 2009;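 active means inhibition above the mean of all tested compounds plus 3 SD, cutoff set per campaign, cut at about 30% in these data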;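 further: 0% = DMSO wells and 100% = unlabeled Bim-BH3 peptide competitor; inhibitors lower millipolarization by displacing the labeled peptide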
Target sequence (Q07817 whole entry, looked up): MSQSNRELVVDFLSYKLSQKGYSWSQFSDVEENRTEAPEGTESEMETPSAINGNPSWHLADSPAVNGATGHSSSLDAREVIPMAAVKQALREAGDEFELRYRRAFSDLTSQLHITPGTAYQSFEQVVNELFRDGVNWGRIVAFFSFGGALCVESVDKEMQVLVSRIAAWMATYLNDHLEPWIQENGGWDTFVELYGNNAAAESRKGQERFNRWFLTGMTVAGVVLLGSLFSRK
EBV gp42 block: Epstein-Barr virus gp42 inhibitors, primary screen, biochemical, uHTS, fluorescence polarization | inhibition, % (tested at 21.74 µM) | Glycoprotein 42 (Epstein-Barr virus (strain AG876)), Q1HVG2 | Fluorescence polarization binding assay, mP read-out | actives 0.42% (n = 220,000); in the data active means inhibition above about 50%
GLD-1 RNA inh: GLD-1/TGE RNA complex disruptors, primary screen, biochemical, fluorescence polarization; Female germline-specific tumor suppressor gld-1 (Caenorhabditis elegans), Q17339; purified GLD-1 + fluorescein TGE RNA; inhibition, % at 5.96 µM; actives 0.44% (n = 320,000);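 active means percent inhibition above a per-plate cutoff, the plate mean of test compounds plus 3 SD, cut at about 30% in these data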;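 further: 0% = DMSO wells with GLD-1 and probe and 100% = wells lacking GLD-1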
Target sequence (Q17339 whole entry, looked up): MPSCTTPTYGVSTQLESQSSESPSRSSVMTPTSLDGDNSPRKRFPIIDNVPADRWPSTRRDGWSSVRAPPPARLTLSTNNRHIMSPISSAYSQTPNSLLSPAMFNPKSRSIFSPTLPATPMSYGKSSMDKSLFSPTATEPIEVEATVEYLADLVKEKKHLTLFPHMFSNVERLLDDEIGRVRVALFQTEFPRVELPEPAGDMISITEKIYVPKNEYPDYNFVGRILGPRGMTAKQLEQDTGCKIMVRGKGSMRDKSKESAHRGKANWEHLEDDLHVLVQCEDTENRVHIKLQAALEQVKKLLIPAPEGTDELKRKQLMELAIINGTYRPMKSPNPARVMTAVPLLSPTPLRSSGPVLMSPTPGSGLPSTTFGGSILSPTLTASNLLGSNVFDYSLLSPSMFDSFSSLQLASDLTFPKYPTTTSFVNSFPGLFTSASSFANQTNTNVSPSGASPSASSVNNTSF
MEX-5 binding: MEX-5 zinc finger RNA-binding disruptors – biochemical, C. elegans, fluorescence polarization, MLPCN library, primary screen; MEX-5/FITC-TCR2 RNA binding; stronger effect = lower value; AID 1832, 2009; actives 0.38% (n = 300,000); activity score (negative = inhibition of binding), % at 10 µM;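 active means inhibition past about -25% in most replicates, and total fluorescence under double the plate's negative control median, limit read from the data; inconclusive means replicates evenly split on the limit, or fluorescence at least double controls; inactive means too little inhibition in most replicates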;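 further: 0% = DMSO and -100% = 5 µM competing unlabeled TCR2 RNA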
* = called active by the depositor; u = inconclusive; x = no result shown; + = active, no number. Only some compounds are listed: those with a hit (about 1.3% of all), similar ones and a draw of the others.

SMILES | E coli Lon inh | Bcl-xL primary | EBV gp42 block | GLD-1 RNA inh | MEX-5 binding
O=C(CN1CCCc2ccccc21)NC(=O)NCc1ccccc1 | 7.8 | 12.8 | 0.3 | -4.5 | 0.0
O=C1c2ccccc2-c2onc3ccc(NCCCn4ccnc4)c1c23 | x | + | -40.8 | 197.8* | u
COc1ccc(/C=C(\C#N)C(=O)OCC(=O)NCc2ccccc2)cc1 | -5.9 | 4.2 | -8.2 | 0.7 | 4.3
CC1(C)CC(=O)C2=C(C1)N(CCN1CCOCC1)C1=C(C(=O)CC(C)(C)C1)C2c1cccc(Cl)c1 | -8.8 | 2.2 | -12.3 | -6.2 | -1.9
c1ccc2c(SCc3cn4ccccc4n3)nncc2c1 | 0.8 | 53.9* | -4.5 | 3.2 | 4.6
Cc1oc(-c2ccccc2F)nc1CS(=O)CC(=O)NC1CCCC1 (configuration not stated) | 1.0 | 3.0 | x | 0.1 | -1.7
O=C(Cc1nc2ccccc2[nH]c1=O)c1ccccc1 | -13.2 | x | 52.0* | x | -61.3*
CCCCSCCCNC(=O)CS(=O)Cc1nc(-c2cccc(C)c2)oc1C (configuration not stated) | 0.3 | 45.3* | -14.6 | 4.3 | -0.3
CN1CC=C2C(C#N)=C(N)C(C#N)(C#N)[C@H](c3cccs3)[C@H]2C1 | 109.0* | 112.1* | 35.5 | 79.0* | -67.8*
O=c1[nH][nH]c2c(N=Cc3ccccc3O)ccc(F)c12 | 25.2* | x | 11.8 | x | x
OC[C@@H]1CN(Cc2cccc(C(F)(F)F)c2)C[C@H](n2cnc3c(NCc4ccco4)ncnc32)O1 | -0.7 | x | x | x | x
CCCC1c2ccc(C)n2CCN1C(=O)Nc1ccc(F)cc1 (configuration not stated) | 0.1 | 45.9* | 6.5 | 15.2 | -3.0
COC(=O)C1=C(O)/C(=C\c2ccc(CNS(=O)(=O)c3ccccc3)o2)N=C1C | 1.1 | 44.8* | -13.3 | 27.4 | -6.3
CCCN(CC(=O)Nc1ccccc1OC)C(=O)c1cc(-c2ccccc2)nn1-c1ccccc1 | -3.1 | -16.6 | x | 2.3 | x
Cc1ccc(S(=O)(=O)c2c(N)n(Cc3ccco3)c3nc4ccccc4nc23)cc1 | 5.8 | 29.6 | 61.1* | 44.4* | 2.7
CCCCNC(=O)CN1C(=O)NC2(CCCc3ccccc32)C1=O (configuration not stated) | -5.3 | -0.3 | -16.4 | -1.4 | 3.5
COc1ccc(NC(=O)CSc2nnnn2-c2ccccc2OC)c(OC)c1 | -13.6 | 1.9 | x | -6.4 | 1.0
CCc1ccccc1NC(=O)CNC(=O)CCc1nc2sc3c(c2c(=O)[nH]1)CCCC3 | -25.9 | 7.4 | x | -1.9 | 1.9
Cc1nnc(NC(=O)COc2ccc3c(C)cc(=O)oc3c2)s1 | -1.0 | 4.8 | 50.7* | 0.1 | 1.3
Cc1cc(=O)c(C(=O)c2ccccc2)c(C)o1 | 14.2 | 37.1* | x | 6.4 | -0.3
O=C(CC1C(=O)NCCN1C(=O)Nc1ccc(F)cc1)Nc1ccc(F)cc1 (configuration not stated) | -1.6 | 0.2 | -19.5 | -0.1 | -1.1
CCSc1nnc(Cc2cc(=O)[nH]c(=O)[nH]2)n1-c1ccc(F)cc1 | -2.7 | 4.0 | -3.7 | 4.8 | -1.6
O=C1NC(=O)C(=C2CCOC2=O)N1 | 4.3 | x | x | x | x
CCn1c(CSc2nc3ccccc3[nH]2)nc2cc(C(=O)O)ccc21 | 5.7 | 26.8 | 19.0 | 14.1 | x
CCN(CC)c1ccc(/C=C(\C#N)C(N)=O)cc1 | -61.5 | x | -96.7 | x | x
SMILES | E coli Lon inh | Bcl-xL primary | EBV gp42 block | GLD-1 RNA inh | MEX-5 binding
CC(C)C[C@H]1COCCS(=O)(=O)N1Cc1ccc(Cl)c(Cl)c1 | -0.7 | 66.7* | x | 0.9 | -0.2
COc1ccc2[nH]cc(CCNC(=O)Cn3cc(C)c(=O)[nH]c3=O)c2c1 | -8.4 | x | x | x | x
Cc1ccc(N2C3=C(C(=O)CC(C)(C)C3)C(c3cn(C)nc3C)C3=C2CC(C)(C)CC3=O)cc1 | 80.0* | 92.8* | x | 87.8* | -6.6
COc1ccc(NC(=O)C2CCN(S(=O)(=O)c3ccc(Cl)c(C(F)(F)F)c3)CC2)cn1 | 1.5 | x | x | x | x
O=S(=O)(Nc1cc2nc3ccccc3nc2n1Cc1ccccc1)c1ccc(Cl)cc1 | -104.3 | 30.1 | 121.2* | 39.6* | 0.5
O=C(/C(=C(\[O-])c1ccccc1)[n+]1ccc2ccccc2c1)c1ccccc1 | -58.9 | 2.7 | 73.6* | -9.6 | -10.7
COc1ccc(C(=O)O/N=C/c2ccc(S(=O)(=O)c3ccc(Cl)cc3)nc2)cc1 | 3.1 | -1.7 | x | 1.8 | 0.8
CCC1CC(C(=O)Nc2ccccc2)C(=O)O1 (configuration not stated) | 1.2 | 1.1 | x | 4.9 | x
CCOC(=O)CN(C(=O)CSc1nnc(CNc2ccc(F)cc2)o1)c1ccccc1 | 0.7 | 9.0 | 2.0 | 4.7 | -3.9
CCOC(=O)CN(C(=O)CSc1nnc(CNc2ccc(F)cc2)n1C)c1ccccc1 | -5.8 | -2.1 | -15.7 | 44.8* | 0.8
O=C(C[n+]1cc(Br)cc2ccccc21)c1ccc(Br)cc1 | -21.1 | 57.5* | x | -21.1 | 0.4
CCOC(=O)C1=C(C)NC(=O)CC1c1ccccc1 (configuration not stated) | -3.2 | 3.3 | -0.7 | -1.3 | -1.8
O=C(Cc1ccccc1)Nc1ccc(NC(=O)c2ccco2)cc1Cl | -6.9 | 2.5 | x | 2.8 | -4.2
N#CC1=C(N)C(C#N)(C#N)[C@H](c2cccnc2)[C@H]2CN(C(=O)OCc3ccccc3)CC=C12 | 6.6 | 7.8 | 4.0 | 8.4 | -0.6
O=C(Nc1nnc([C@@H]2C[C@H](O)[C@@H](CO)O2)s1)c1cccc(OC(F)(F)F)c1 | -13.0 | x | x | x | x
CCCCCn1nc(-c2ccccc2)c2nc3ccccc3nc21 | -8.2 | 29.7 | 161.2* | -4.7 | u
Cc1cc(C)c(Nc2cc(S(=O)(=O)O)c(N)c3c2C(=O)c2ccccc2C3=O)c(C)c1 | -0.6 | 31.5* | 31.1 | 11.3 | x
CC(CNS(=O)(=O)c1ccc2c(c1)NC(=O)CCS2)c1ccccc1 (configuration not stated) | -15.9 | -0.1 | x | -12.3 | -2.8
Cc1cc(C)c(C(=O)CN2C(=O)NC3(CCCCCC3)C2=O)cc1C | -7.7 | -0.4 | 5.8 | 5.6 | -0.1
COc1cccc(C2=CC(c3ccc(C)cc3)n3ncnc3N2)c1 (configuration not stated) | x | 55.0* | 21.9 | 56.5* | 3.5
COC(=O)CCC(=O)OC1(C)C(=O)C=C2C=C(C3CC3)N(c3cccc(C#N)c3)C=C2C1=O (configuration not stated) | 14.5 | 46.9* | 13.7 | 30.6 | -16.8
CCN(CC)CCN1C2=C(C(=O)CC(C)(C)C2)C(c2cccc(F)c2)C2=C1CC(C)(C)CC2=O | 1.3 | 6.7 | 139.6* | -1.4 | -1.4
CN(Cc1ccc(Cl)c(Cl)c1)C(=O)C1=CC=CN2CCS(=O)(=O)N=C12 | -6.7 | -4.3 | x | 4.6 | x
c1ccc(-c2nc(-c3ccco3)n3ccccc23)cc1 | -16.8 | 65.3* | 43.6 | 20.7 | -12.0
CC(C(=O)NCc1ccccc1)N1CCN(c2ccc(F)cc2)CC1 (configuration not stated) | 0.4 | 2.9 | x | -5.4 | 2.4
C=CCN(c1ccc(Br)cc1C(=O)OC)S(C)(=O)=O | 4.2 | 47.3* | x | -5.5 | x
CC(C)Cc1nc(N2CCN(C(=O)C(C)C)CC2)c(C#N)c2c1CCC2 | -3.4 | 3.0 | -8.1 | -0.5 | -1.3

Bioassay records deposited in PubChem BioAssay by several laboratories.
